Assay outcomes as filed in PubChem.
ER stress death – ER stress cell death inhibition | CSM14.1 thapsigargin ER stress survival, ATP luminescence | relative survival (cellular ATP), % at 15 µg/mL (by protocol) | hit rate 0.33% among 48,000 | AID 1010;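 active = survival measured by cellular ATP above 50% at 15 µg/ml in the first screen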;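 also: cell death triggered by about 15 µM thapsigargin; ATP read 24 h after thapsigargin was added; plate controls were thapsigargin with DMSO for no effect and DMSO without thapsigargin for full effect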
Starred values were filed as active, the others as inactive. The full list was thinned out, with hits kept by preference.

SMILES | ER stress death
COc1ccc(Br)cc1CN1CCN(C(=O)COc2ccc(Cl)cc2)CC1 | 24
O=C1NC(=S)N(c2ccccc2F)C(=O)C1=Cc1ccco1 | 1
COc1ccc(CN2CCN(C(=O)COc3ccc(Cl)cc3)CC2)cc1OCc1ccccc1 | 69*
COc1cc(CN2CCN(C(C)C)CC2)cc(OC)c1OC | -3
COC(=O)c1[nH]cnc1C(=O)Nc1ccc(Br)cc1C(=O)c1ccccc1 | 1
